Assay results taken from the supplement of paper PMC6555819.

How the values were obtained:
Test in all cases: PBM binding z-score (relative to random genomic background probes); higher = stronger binding; sequences stand for … in GC…GCGATTGACAGCGTAGAATGAAGG
[1] = tested on: RARb homodimer (NR concentration 270 nM)
Outline: (§1)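 On custom Agilent 4×180K arrays, double-stranded probes with 34-nt variable regions carried direct-repeat seeds, single-nucleotide variants, half-site ablations or random human genomic background. Ligand-free nuclear receptor dimers were applied for 1 h, and binding was read with antibodies against each partner (one per run). Binding z-scores come from regression-normalized fluorescence, with the random background probes as reference.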

[2] = tested on: RARg:RXRa (NR concentration 270 nM, RXRa partner concentration 90 nM)
Outline: as §1

[3] = tested on: RARg homodimer (NR concentration 270 nM)
Outline: as §1

[4] = tested on: RXRa DBDmut IVT, anti-RXR (DBD mutation: RXRa K156A/R161A, NR concentration 90 nM)
Outline: as §1

[5] = tested on: RXRa homodimer (NR concentration 180 nM)
Outline: as §1

[6] = tested on: THRa:RXRa (NR concentration 90 nM, RXRa partner concentration 90 nM)
Outline: as §1

[7] = tested on: THRa homodimer (NR concentration 90 nM)
Outline: as §1

[8] = tested on: VDR homodimer (NR concentration 270 nM)
Outline: as §1

[9] = tested on: VDR:RXRa (NR concentration 270 nM, RXRa partner concentration 90 nM)
Outline: as §1

Sequence | PBM binding z-score [1] | PBM binding z-score [2] | PBM binding z-score [3] | PBM binding z-score [4] | PBM binding z-score [5] | PBM binding z-score [6] | PBM binding z-score [7] | PBM binding z-score [8] | PBM binding z-score [9]
GCTAGCAGGCCATTTGGGTGACTCAATGACGGGC | -0.273 | -0.23 | 0.0183 | -0.541 | -0.076 | 0.189 | -0.653 | -0.481 | 
CCTCGGAGGACTGAAGGTCAGAGCTGTCCGCTTT | 2.67 | 2.13 | 1.87 | -0.27 | 1.46 | 1.66 | -0.417 | -0.325 | 0.567
GGTACAGGGTCAGCTAGAGGCCAGAGTATGGAAA | 3.27 | 6.72 | 4.84 | 1.01 | 4.27 | 3.07 | 0.717 | 1.14 | 3.29
ACTCGGAGGACAAAGGTCAGAGCCACGCCAGTGA | 4.56 | 6.18 | 5.6 | 1.27 | 6.11 | 3.55 | 0.686 | 1.13 | 3.43
ATATGTGGGTTACATCCGGGTCATTCAGGCTATG | 2.79 | 3.53 | 1.94 | 1.08 | 3.17 | 3.75 | 3.01 | 3.65 | 4.41
TCTTGTAGACCAAAGGTTAAGAAAGCCGAAGCCT | 1.34 | 1.88 | 0.82 | 0.533 | 2.54 | 1.3 | -0.878 | -0.489 | 0.807
CCTGCTAGGTCAATGGACAGCTAAAGCAGCTCGC | 2.51 | 3.34 | 4.17 | 1.5 | 1.8 | 1.95 | 0.0455 | 0.153 | 0.586
GCTAGCAGGCCGTTTGGGTCACTCAATGACGGGC | 1.43 | 0.678 | 0.649 | -0.318 | 0.67 | 1.61 | 0.166 | 0.089 | 
ATACCAGGGTGATCGTGAGGTCGTTGATACTAAC | 1.83 | 2.26 | 0.727 | 0.415 | 1.78 | 3.38 | 2.62 | 2.64 | 3.22
CCGACTGGGGCAAGGGTACCATAACGCACAGCCA | 0.569 | 0.349 | 0.692 | -1.52 | 0.269 | -0.0335 | -0.368 | -0.448 | -0.346
TCATATACGTAATACAGGTGAAAGTCGGCATCTA | 0.8 | 0.758 | 0.567 | 1.76 | 1.3 | 0.75 | 0.27 | 0.145 | 1.29
CCTACTGGGCCATTCCGAGGTCATTGATCATATG | 3.36 | 3.43 | 2.28 | 1.08 | 2.86 | 3.68 | 3.62 | 4.08 | 3.86
TCGAGTAGTTTAGTCGGGGCATTCAGCCAACATA | 0.253 | -0.495 | -0.511 | 0.57 | -0.338 | 0.245 | 0.214 | 0.234 | 0.157
GATACAGGGTCAGCTAAAGGCCAGAGTATGGAAA | 3.61 | 6.61 | 5.01 | 0.751 | 4.45 | 3.02 | 0.329 | 0.806 | 3
TCTCGGAGGACAGGAAGGTCAGAGCTTTCCAGAG | 3.54 | 2.42 | 2.34 | 0.51 | 1.69 | 2.1 | 0.256 | 0.37 | 1.57
TCATATAGGTAAATGCTAGGTGAACGTCCGATCT | 0.575 | 0.645 | 0.417 | 1.4 | 0.952 | 1.56 | 0.84 | 0.0802 | 0.914
CCTTACGGGTCAAGGTTATTGCACGGGTGGTACG | 3.5 | 4.83 | 4.5 | 0.197 | 5.06 | 3.04 | 0.977 | 1.95 | 3.42
TTACCAAGGTGAGCTGAGGTCGCTGATCCAACTC | 1.76 | 1.33 | 1.22 | -0.393 | 1.2 | 4.95 | 2.17 | 0.556 | 2.9
GTACCGAGGTGAATAGGTCGTTGATGAGTAGGCG | 1.73 | 2.95 | 1.64 | -0.0161 | 2.11 | 2.15 | 0.482 | 0.202 | 1.14
ACAGACAGGTAAGTGAAGGTAACTCAGCTGGACG | -0.171 | -0.116 | 0.263 | -0.281 | -0.0799 | 0.972 | -0.0252 | -0.27 | -0.31
CCAGACAGGTGAAAGCTAACTCAGTCTGGTACGC | -0.273 | 0.135 | 0.254 | -0.328 | 0.326 | -0.0859 | -0.832 | -0.146 | 
AGAATGAGGTTATTAACATCAGGGAATTGCGGTC | 0.673 | 1.11 | 0.779 | 1.83 | 1.67 | 2.13 | 0.447 | 1.12 | 1.31
GGTATTAGTTGAAAGGGCAACCGAATGATTCTCG | 2.53 | 1.76 | 1.81 | 0.965 | 1.5 | 1.08 | 0.579 | 1.23 | 1.16
ACACCAAGGTGATCGTGAGGTCGTTGATACTAAC | 1.69 | 2.28 | 0.878 | 1.13 | 1.64 | 3.42 | 2.39 | 2.69 | 3.21
ACCGACAGGTGAGTGAAGGTAACTCAGCTGGACG | -0.286 | 0.0773 | 0.407 | -0.459 | 0.0984 | 1.56 | -0.918 | -1 | -0.484
TCTCGGAGGACACGAAGGGTCAGAGCTCGACATC | 3.84 | 3.26 | 3.44 | 0.595 | 2.4 | 2.92 | 0.541 | 0.624 | 1.91
TCGAGTAGGTTACCAATGGGGCATTTAGCTTTCT | 0.597 | 1.09 | 0.384 | 0.219 | 0.324 | -0.0531 | -0.844 | -0.414 | 0.185
TTAGCAAGGTGAAGGTCGTTGATCCCTCTGTAGA | 1.68 | 1.09 | 1.04 | -0.172 | 1.53 | 2.03 | 0.432 | 0.356 | 

Sequence | PBM binding z-score [1] | PBM binding z-score [2] | PBM binding z-score [3] | PBM binding z-score [4] | PBM binding z-score [5] | PBM binding z-score [6] | PBM binding z-score [7] | PBM binding z-score [8] | PBM binding z-score [9]
CGTCCAAGGTCAAGGTCAGTGTAAGAGACTCGAA | 4.82 | 6.56 | 7.36 | 3.69 | 6.28 | 4.39 | 3.57 | 3.32 | 
CCTACTGGGCCACAAAGGTCATTGATGCCGATAA | 4.64 | 5.33 | 4.68 | 1.13 | 6.32 | 3.38 | 0.818 | 3.31 | 
TCTTGTAGTTCAAAGGTTAAGAAAGCCGAAGCCT | 2.54 | 4.81 | 2.39 | 2.69 | 6.78 | 2.53 | -0.0884 | 1.9 | 
ATCTCTAGGTAAAGATAGTTCAGTGAATGCAAAT | 0.887 | 0.422 | 0.748 | -0.0413 | 0.163 | 0.71 | 0.0896 | 0.419 | 
CCTACTGGGCCATCAGGTCATTAATATCAACGTT | 2.55 | 1.64 | 1.8 | 0.551 | 0.85 | 2.99 | 2.9 | 1.56 | 
TCATATAGCTAAATGCTAGGTGAAAGTCCGATCT | 0.184 | 0.0741 | 0.129 | 0.952 | 0.435 | 0.577 | -0.00445 | -0.29 | 
TCTAATTGGTCACGGAGGTCACACACGACGGGTA | 4.68 | 5.01 | 5.18 | 1.55 | 5.28 | 3.73 | 2.75 | 3.23 | 
ATATGTAGGTTATCGGCTCATTCAGTTTGCGCAT | 0.158 | 0.446 | 0.752 | 0.79 | 0.927 | 0.266 | 0.293 | 0.816 | 
TCTCGGAGGACACGAAAGGTCATAGCTCGACATC | 4.89 | 5.58 | 5.34 | 1.71 | 5.3 | 4.24 | 2.12 | 2.67 | 
ACAGACAGGTGAGTGAAGGTATCTCAGCTGGACG | -0.269 | -0.0868 | 0.333 | -0.121 | 0.228 | -0.00206 | -0.781 | -0.981 | 
CCGACTGGGGCATAAGGTTAACATAAGCCAGCCC | 1.89 | 2.08 | 1.34 | -0.0628 | 1.45 | 2.08 | 1.06 | -0.243 | 
CTCTAAAGGTCGGTTGAGGTGAGTATACGGATAA | 2.4 | 3.06 | 3.15 | 1.52 | 2.44 | 5.16 | 1.17 | 0.546 | 
CCGACTGGGGCAGAAAGGTTACAATACCATCCGG | 1.83 | 1.59 | 1.25 | -0.65 | 1.75 | 0.907 | -0.555 | 0.0532 | 
TAGCCTAGGTCATTCAGGGGCCAGTATTGAAAGC | 3.3 | 6.04 | 4.51 | 2.08 | 2.72 | 3.47 | 0.833 | 2.03 | 
CCTAGCAGGCCAATCTGGGGCACTCAAGGCTTGA | 0.233 | -0.125 | 0.0351 | -0.585 | -0.29 | 1.65 | -0.87 | -0.374 | 
TCTCGGGGGACACGAAAGGTCAGAGCTCGACATC | 4.59 | 6.13 | 6.61 | 2.14 | 4.9 | 4.19 | 2.07 | 1.57 | 
TAGCCTATGTCATGGGCCAGTATACCACGCGAAC | 0.149 | 0.192 | 0.474 | -0.981 | 0.178 | -0.349 | -0.74 | -0.627 | 
TGAATGAGGTTAAAGATCACGGAACGTGGCGTCG | 0.603 | 2.83 | 1.49 | 0.843 | 5.25 | 2.72 | 0.0245 | 0.625 | 
CAGTCTAGGTCAGGGCCAGTATAGGAGGAACGTT | 2.84 | 3.02 | 3.96 | 0.701 | 1.55 | 2.42 | 1.52 | 0.322 | 
CTACCAAGGAGAACAAGGTCGTTGATTACTATTC | 1.14 | 0.413 | 0.266 | 1.2 | 0.732 | 1.87 | 1.05 | 1.73 | 
GGAACGAGGGCGAGTTGATAGCAGAGTTTGATGG | -0.0873 | -0.0842 | 0.176 | 1.73 | 0.0566 | -0.305 | -0.578 | 1.12 | 
GTACCAAGGGGAATAGGTCGTTGATGAGTAGGCG | 0.74 | 0.528 | 0.371 | -0.365 | 0.651 | 0.124 | -0.309 | 0.49 | 
ATATATAGGTTAAGGGTCATTCAGGTTGGTTCGC | 4.27 | 4.98 | 4.04 | 2.17 | 6.8 | 3.86 | 2.03 | 4.9 | 
CAAACTAAGTCAAGAGGTCAAAGTCCGCTTCCCG | 4.49 | 5.8 | 4.46 | 2.11 | 6.2 | 3.92 | 1.7 | 4.04 | 
ACAGACAGGTGAGTAAAGGTAACTCAGCTGGACG | 0.365 | 0.666 | 0.622 | -0.605 | 0.915 | 1.67 | -0.828 | -0.485 | 
CATACAGGGTCAGCTAGGCCAGGGTAGGGACGGC | 3.59 | 4.48 | 5.13 | 0.607 | 4.42 | 3.28 | 1.26 | 1.47 | 
CCAGACAGGTGAAAGATAACTCAGTCTGGTACGC | 0.244 | 0.614 | 0.6 | 0.193 | 0.775 | 0.125 | -0.296 | 0.339 | 
